Common to all, as to assay: NCI-60 one-dose screen, 48 h (100 = growth as untreated, 0 = no growth, -100 = all killed)
The subject of one assay is NCI-H23 lung. The settings on record: 10 µM unless noted.
For the next assay, the system named is NCI-H226 lung. Conditions: 10 µM unless noted.
The test system of another assay is NCI-H322M lung. Conditions: 10 µM unless noted.
A further assay relates to HOP-62 NSCLC. The settings on record: 10 µM unless noted.
Another assay relates to HOP-92 NSCLC. Conditions: 10 µM.
Another assay relates to NCI-H522 lung. The settings on record: 10 µM.
The subject of another assay is A549/ATCC NSCLC. The settings on record: 10 µM unless noted.
The test system of another assay is 786-0 renal. Conditions: 10 µM unless noted.
The next assay has as its system DU-145 prostate. Conditions: 10 µM unless noted.
In a further assay the test system is K-562 leukemia. Conditions: 10 µM unless noted.
In another assay the test system is MALME-3M melanoma. The settings on record: 10 µM unless noted.
The next assay has as its system MDA-MB-231 breast. Conditions: 10 µM unless noted.
Another assay has as its system RXF 393 renal. Conditions: 10 µM unless noted.
Another assay has as its system SF-268 CNS. Conditions: 10 µM unless noted.
Another assay relates to SF-295 CNS. Conditions: 10 µM unless noted.
For another assay, the system named is SF-539 CNS. Conditions: 10 µM unless noted.
A further assay relates to UACC-257 melanoma. The settings on record: 10 µM unless noted.
The subject of a further assay is M14 melanoma. Conditions: 10 µM unless noted.
The subject of a further assay is COLO 205 colon. Conditions: 10 µM unless noted.

In PubChem BioAssay (NCI) one finds growth data, which are given here for eight compounds.

This is part of a sample that, as a whole, favours compounds with a hit. Of some 83,000 tested, about 20% had one in any assay.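 Testing used 96-well plates and a 48-hour single-concentration exposure. Example: -40 means 40% of the starting cells died.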 A number with no mark means an inactive call. The source made the active and inactive calls. Rule for the calls: active = growth percent below 10; inactive = the rest.

Regarding `O=C(Nc1cccc(Cn2c(=O)[nH]c3ccc(Oc4ncccn4)cc3c2=O)c1)c1ccc(Cl)cc1`, the growth with NCI-H23 lung was 46.9%; with NCI-H226 lung it was 34.6%; in the assay on NCI-H322M lung, 61.5%; in the assay with HOP-62 NSCLC, 55.2%; with HOP-92 NSCLC, 52.8%; with NCI-H522 lung, 50.5%. Moreover, the growth is 46.9% with A549/ATCC NSCLC; 70.5% in the assay on 786-0 renal; 62.3% in the assay on DU-145 prostate; 4.84% (active) in the assay on K-562 leukemia; 41% with MALME-3M melanoma; 53.6% in the assay with MDA-MB-231 breast. Further, the growth in the assay with RXF 393 renal was 51.4%; with SF-268 CNS it was 56.8%; in the assay on SF-295 CNS it was 39.4%; in the assay on SF-539 CNS, 59.2%; in the assay on UACC-257 melanoma it was 25.9%; in the assay with M14 melanoma, 57.8%.
`CN1CCN(Cc2ccc(NC(=O)c3ccc(C#Cc4c(N)ncc5ccc(F)cc45)cc3)cc2C(F)(F)F)CC1`: the growth in the assay with NCI-H23 lung was -80.4% (active); with NCI-H226 lung it was 55.1%; in the assay with NCI-H322M lung, -49% (active); with HOP-62 NSCLC, -39.2% (active); with HOP-92 NSCLC, -2% (active); in the assay with NCI-H522 lung it was -85.2% (active). Moreover, the growth with A549/ATCC NSCLC is -49.1% (active); in the assay on 786-0 renal, -56.6% (active); with DU-145 prostate, -46.5% (active); in the assay with K-562 leukemia it was -44.5% (active); in the assay on MALME-3M melanoma, -88.1% (active); in the assay on MDA-MB-231 breast, -72.5% (active). Besides, the growth with RXF 393 renal is -43.5% (active); in the assay with SF-268 CNS, -21.1% (active); in the assay with SF-295 CNS, -56.7% (active); in the assay on SF-539 CNS, -90% (active); with UACC-257 melanoma it was -58.5% (active); in the assay on M14 melanoma, -89.2% (active).
Take `COc1cccc(CNC(=O)c2cccc(C3CC(=O)c4c(cc(OC)c(OC)c4OC)O3)c2)c1` (centres undefined): the growth in the assay with NCI-H23 lung is 99.1%; with NCI-H226 lung it was 78.2%; with NCI-H322M lung, 86.6%; in the assay on HOP-62 NSCLC it was 66.7%; in the assay on HOP-92 NSCLC, 19.8%; in the assay with NCI-H522 lung, 24.9%. Also, the growth was 80.8% with A549/ATCC NSCLC; 24.8% with 786-0 renal; 101% in the assay with DU-145 prostate; 10.7% in the assay on K-562 leukemia; 71.3% with MALME-3M melanoma; 76.8% in the assay on MDA-MB-231 breast. In addition, the growth was 84.3% with RXF 393 renal; 78.7% with SF-268 CNS; 84.1% in the assay on SF-295 CNS; 35.4% in the assay on SF-539 CNS; 67.8% with UACC-257 melanoma; 41% in the assay on M14 melanoma.
On to `Cc1ncc(C(=O)Nc2ccc(CN3CCN(C)CC3)c(C(F)(F)F)c2)cc1C#Cc1cnc(NC2CC2)c2ncccc12`, for which the growth is -70.8% (active) in the assay with NCI-H23 lung; 39.7% in the assay on NCI-H226 lung; -87.7% (active) in the assay on NCI-H322M lung; 16.9% with HOP-62 NSCLC; 33.4% with HOP-92 NSCLC; -76.4% (active) in the assay with NCI-H522 lung. Besides, the growth in the assay on A549/ATCC NSCLC was -91.5% (active); in the assay on 786-0 renal it was -85.2% (active); in the assay on DU-145 prostate, -83.1% (active); in the assay with K-562 leukemia it was -56.8% (active); in the assay with MALME-3M melanoma it was -88.5% (active); with MDA-MB-231 breast, -97.3% (active). Besides, the growth in the assay on RXF 393 renal was -90.6% (active); in the assay with SF-268 CNS, -72.7% (active); in the assay with SF-295 CNS, -91.8% (active); in the assay with SF-539 CNS, -98.3% (active); in the assay with UACC-257 melanoma, -65% (active); with M14 melanoma it was -89.8% (active).
As to `N/C(=N\O)c1ccncc1`, the growth in the assay with NCI-H23 lung was 95.6%; in the assay on NCI-H226 lung, 117%; with NCI-H322M lung it was 101%; in the assay on HOP-62 NSCLC, 93.6%; with HOP-92 NSCLC it was 107%; in the assay with NCI-H522 lung it was 93.4%. For the same compound, the growth with A549/ATCC NSCLC was 102%; with 786-0 renal, 100%; in the assay on DU-145 prostate it was 104%; with K-562 leukemia it was 104%; with MALME-3M melanoma, 108%; with MDA-MB-231 breast, 102%. Also, the growth in the assay with RXF 393 renal is 115%; in the assay on SF-268 CNS, 97.9%; in the assay with SF-295 CNS it was 94.5%; in the assay with SF-539 CNS, 105%; with UACC-257 melanoma, 106%; in the assay on M14 melanoma, 99.8%.
As to `COc1cc2c(c(OC)c1OC)C(=O)CC(c1cccc(C(=O)Nc3cccc(Br)c3)c1)O2` (centres undefined), the growth in the assay with NCI-H23 lung is 97%; in the assay on NCI-H226 lung it was 85.1%; in the assay with NCI-H322M lung, 81.5%; in the assay on HOP-62 NSCLC it was 86%; in the assay with HOP-92 NSCLC it was 55.3%; in the assay on NCI-H522 lung it was 51.7%. The growth with A549/ATCC NSCLC was 77.9%; in the assay with 786-0 renal, 84%; in the assay with DU-145 prostate, 87%; with K-562 leukemia, 49.8%; in the assay with MALME-3M melanoma it was 85%; in the assay on MDA-MB-231 breast, 63.7%. Also, the growth is 88.8% with RXF 393 renal; 73.6% with SF-268 CNS; 86.7% in the assay with SF-295 CNS; 86.8% with SF-539 CNS; 76.8% in the assay on UACC-257 melanoma; 73.1% with M14 melanoma.
For the compound `O=C(NCCCl)Nc1nccnc1OCc1ccc(F)cc1`, the growth in the assay with NCI-H23 lung is 97.2%; in the assay with NCI-H226 lung, 100%; with NCI-H322M lung, 104%; in the assay on HOP-62 NSCLC, 91.4%; with HOP-92 NSCLC, 79.4%; in the assay with NCI-H522 lung it was 77.6%. In addition, the growth is 102% in the assay on A549/ATCC NSCLC; 89% in the assay on 786-0 renal; 114% in the assay with DU-145 prostate; 99.4% in the assay on K-562 leukemia; 148% in the assay with MALME-3M melanoma; 87.6% in the assay on MDA-MB-231 breast. Moreover, the growth is 109% in the assay with RXF 393 renal; 99.2% in the assay on SF-268 CNS; 99.2% in the assay with SF-295 CNS; 109% in the assay on SF-539 CNS; 109% in the assay on UACC-257 melanoma; 95.3% with M14 melanoma.
Take `COc1ccc(-c2nc(SCC(C)C)nc(Nc3ccc(C(=O)O)cc3)c2C#N)cc1`: the growth in the assay with NCI-H23 lung is 88.8%; in the assay with NCI-H226 lung, 87.7%; with NCI-H322M lung it was 96.9%; in the assay on HOP-62 NSCLC, 116%; in the assay with HOP-92 NSCLC, 89%; with A549/ATCC NSCLC, 89%. For the same compound, the growth is 106% in the assay on 786-0 renal; 89.7% in the assay with COLO 205 colon; 88.7% with DU-145 prostate; 89% in the assay with K-562 leukemia; -57.7% (active) in the assay on MALME-3M melanoma; 109% in the assay on MDA-MB-231 breast. Moreover, the growth is 83.1% in the assay with RXF 393 renal; 91% with SF-268 CNS; 75.9% with SF-295 CNS; 97.1% in the assay on SF-539 CNS; 96.9% in the assay on UACC-257 melanoma; 93% in the assay with M14 melanoma.
